Measurements reported in the OligoGym collection.

Target: CRTAM
Experiment: pooled miR-30 sensor sort-seq; sequence = guide strand
Details: shRNA
Also: reference of the scale not given here.

In order of falling sensor-assay potency score (higher = more potent):
1. TTGATCTGTAACTTTCTAGTGT  0.218
2. TTTGTGATGTAGTTCATGCAAC  -0.216
3. TTAGCTGCTCACACTGACCCTG  -0.252
4. TTTTCTTTCTTGCCAGTCCTAA  -0.265
5. TTAAACTACAAGCTTTATGTGC  -0.391
6. TTTGTGCTTACAGAGTCGCTGT  -0.405
7. TTTGCTTCTGAGTACAACTTTG  -0.892
8. TAGTATTACATTTCTTCCCATC  -0.999
9. TTGACCTTGATCTGTAACTTTC  -1.09
10. TTGAATGTTGTACATTTTCCTT  -1.1
11. TTTTGCTTTCTGATAACTGAAG  -1.15

Target: CRX
Experiment: as above
Details: shRNA

In order of falling sensor-assay potency score (higher = more potent):
1. TTTGGTTTGACTTCTTCTTGGA  0.763
2. TGTAAGCTGAACACCGAGCTGT  0.575
3. TTGGTTTGACTTCTTCTTGGAG  -0.00294
4. TAGACGTCTGGGTACTGGGTCT  -0.0426
5. TGAGAGAATCACTAGGACCTGT  -0.0623
6. TTGAACCAAACCTGAACCCTGG  -0.194
7. TTCAGAGCCACCTCCTCACGGG  -0.313
8. AATTCCAAGCTATCCACGGGGC  -0.328
9. TTGTAGGTGAATTTCCAGGTGC  -0.434
10. TTTGACTTCTTCTTGGAGCAAG  -0.501
11. TGAACCAAACCTGAACCCTGGA  -0.615
12. TTTCTCAGGAATGCCATCCCGG  -0.63
13. TTGATCTTCAGAGCCACCTCCT  -0.746
14. TGATCCTTGTAGTCCAGAGGGT  -0.793
15. TGTAGGAATCTGAGATGCCCAG  -0.841
16. TAGCTCTGGCCTGATAGGGAGG  -0.851
17. TTCTGAAGCCTGGAGCTCGTGG  -0.966
18. TAGGTCATGGCATAGGGGGCGG  -1.09
19. TTGTAGTCCAGAGGGTCCATGG  -1.32
20. ACTCTGATCCTTGTAGTCCAGA  -1.36
21. TAGGTGAATTTCCAGGTGCCCG  -1.41
22. AATAGGAGCTCGGAGACCCATA  -1.54

Target: CRYGS
Experiment: as above
Details: shRNA

In order of rising sensor-assay potency score (higher = more potent):
1. TTTGTCTTCATAGAAAGTAATC  -1.62
2. TCGGTGGTTTCATACATCTGAC  -1.43
3. TTTCATACATCTGACCACTAAA  -1.27
4. TATGTGTGGAAATCTGCACAGT  -0.978
5. TTTTTGTCTTCATAGAAAGTAA  -0.778
6. TTCATAGAAAGTAATCTTGGTT  -0.0295
7. TTCGGTGGTTTCATACATCTGA  0.37
